This is an account of results in PubChem BioAssay (NCI).

This is part of a sample that, as a whole, favours compounds with a hit. Of some 83,000 tested, about 20% had one in any assay.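 Note: values are percent growth. 100 is the growth of untreated cells, values between 100 and 0 indicate rising inhibition; between -100 and 0 indicates cell death.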 A number with no mark means an inactive call. Calls of active or inactive are those of the source. How the source made its calls: active means growth percent below 10; inactive means the rest.

The assay deals with HL-60(TB) leukemia. Kind of assay: NCI-60 one-dose screen, 48 h (100 = growth as untreated, 0 = no growth, -100 = all killed). The settings on record: 10 µM unless noted.
For the compound `Cc1cc(Oc2ccccc2)ccc1Nc1ncnc2ccc(-c3cnc(Cl)c(NS(C)(=O)=O)c3)cc12`, the growth is 30.3%.
In the case of `Nc1ccc(-c2ccc(N)c(Br)c2)cc1Br` it was 7.99% (active).
In the case of `N#Cc1c[nH]n2ccnc12` it was 123%; in that of `O=S(=O)(NCCCNc1cc(-c2cn(-c3ccccc3)nc2-c2cccc(O)c2)ccn1)c1ccc(Br)cc1`, -13.1% (active); in that of `O=C1C=C(OCC=C(Cl)Cl)C(=O)c2ccccc21`, -1.08% (active).
The figure for `O=C1/C(=C\c2cn(C(=O)c3ccc(Cl)cc3)c3ccccc23)c2ccccc2N1C(=O)c1ccc(Cl)cc1` is 54.2%.
For `Cc1cc(/C=C2\SC(=Nc3ccccc3)N(C3CCCC3)C2=O)c(C)n1-c1ccc(Cl)cc1`, the growth was -27.3% (active).
For `Nc1c(CNCc2nnn(Cc3ccccc3)c2N)nnn1Cc1ccccc1`, the growth was 103%.
The figure for `COc1cc(CNC(=O)Cc2ccccc2)ccc1OCc1cn(-c2ccc(F)cc2)nn1` is 104%; for `O=C1c2ccccc2Cc2cccc(Cl)c21` it is 39.5%.
As for `CC/C=C\C[C@H](O)C/C=C1/C(=O)C=C[C@@H]1C/C=C\CCCC(=O)OCCS(=O)(=O)c1ccccc1`, the growth is 62.1%.
For the compound `COc1cc(-c2cc(-c3nc4ccc(F)cc4[nH]3)[nH]n2)cc(OC)c1OC`, the growth was -35% (active).
In the case of `S=c1[nH]c(=S)c2c(-c3ccccc3)c(-c3ccccc3)oc2[nH]1` it was 94.9%; in that of `Cc1ccc(Cl)cc1NC(=O)c1sc2nc3c(cc2c1N)C(=O)CCC3`, 82.2%.
The figure for `CC(=O)O[C@@H]1C[C@]2(C(C)C)O[C@@]1(C)[C@@H]1CCC(C)=C1[C@@H]2OC(=O)/C=C/c1ccccc1` is 78.8%.
